{"source": "PubChem BioAssay AID430", "about": "(Sanford-Burnham Center for Chemical Genomics, 2006)", "note": "The whole screen tested about 63,000 compounds, of which about 1,100 (1.7%) were called active. The sample holds actives, similar compounds and a random draw of the others, so the mix is not that of the screen. Rule as the data show it: active = cytotoxicity above about 50%; inactive = the rest. Potency and affinity values are given separately.", "data": [{"assay": "HPDE-C7 pancreatic duct cell viability loss – fluorescence, HTS (AID 430);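 also: cells exposed to compound for 48 hours before viability readout; 0% = vehicle and 100% = reference cytotoxic drug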", "conditions": "HPDE-C7 pancreatic duct cells viability, at 10 µM, active compounds read high", "values": [{"smiles": "N#Cc1nc(-c2ccc(F)cc2)oc1N1CCCC1", "cytotoxicity": "-7.6% (inactive)"}, {"smiles": "Cc1cc(NS(=O)(=O)c2ccc(NC(=O)c3ccoc3C)cc2)nc(C)n1", "cytotoxicity": "2.9% (inactive)"}, {"smiles": "CSCSC1=C(C#N)C(c2ccccc2Cl)C(C(C)=O)=C(C)N1", "note": "(configuration not stated)", "cytotoxicity": "21.5% (inactive)"}, {"smiles": "Cc1nc(C)c(-c2csc(NCc3ccco3)n2)s1", "cytotoxicity": "-21.6% (inactive)"}, {"smiles": "O=c1cc(-c2ccccc2)[nH]n1-c1nc2ccccc2s1", "cytotoxicity": "61.9% (active)"}, {"smiles": "COc1ccc(Nc2nc(-c3sc(N)nc3C)cs2)cc1", "cytotoxicity": "46.6% (inactive)"}, {"smiles": "O=C(CSC1=NCCS1)Nc1ccccc1F", "cytotoxicity": "-3.4% (inactive)"}, {"smiles": "Cc1cc(SCC#N)n2nc(C)c(-c3ccccc3)c2n1", "cytotoxicity": "-24.7% (inactive)"}, {"smiles": "Cc1ccc(C(N)=S)c(C)c1", "cytotoxicity": "-27.6% (inactive)"}, {"smiles": "CCn1ncc(C2=NOC(C(=O)NCc3ccc(OC)cc3)C2)c1C", "note": "(configuration not stated)", "cytotoxicity": "21.2% (inactive)"}, {"smiles": "O=C(Nc1nc2ccccc2n1CCOc1ccccc1)c1ccco1", "cytotoxicity": "-12.8% (inactive)"}, {"smiles": "[O-][N+]12CCN(CC1)c1ccccc12", "cytotoxicity": "-14.6% (inactive)"}, {"smiles": "COc1ccccc1CNC(=O)c1cc2c(=O)n(C)c3ccccc3c2n1C", "cytotoxicity": "15.2% (inactive)"}, {"smiles": "CCOc1ccc(N2C(=O)C3CCCN3C2=O)cc1", "note": "(configuration not stated)", "cytotoxicity": "3.6% (inactive)"}, {"smiles": "Cc1cc(C)c2cc3c(ccn3C3OC[C@H](O)[C@H](O)[C@H]3O)cc2n1", "note": "(some centres not stated)", "cytotoxicity": "-2.7% (inactive)"}, {"smiles": "Cc1c(C(=O)NCc2cccnc2)oc2ccc(S(=O)(=O)N3CC(C)CC(C)C3)cc12", "note": "(configuration not stated)", "cytotoxicity": "43% (inactive)"}, {"smiles": "Cc1nnc(SCC(=O)Nc2nc3c(s2)CC(C)CC3)s1", "note": "(configuration not stated)", "cytotoxicity": "1% (inactive)"}, {"smiles": "Cn1c(=O)[nH]c(=O)c2c1nc(N1CCN(c3cccc(Cl)c3)CC1)n2CCCc1ccccc1", "cytotoxicity": "5.2% (inactive)"}, {"smiles": "COc1cc(NC(=O)c2c(F)c(F)c(F)c(F)c2F)c(OC)cc1Cl", "cytotoxicity": "55.4% (active)"}, {"smiles": "CCOC(=O)N1CCN(S(=O)(=O)c2ccc(F)cc2)CC1", "cytotoxicity": "-1.6% (inactive)"}, {"smiles": "COc1ccc(S(=O)(=O)n2cnc3cc(C)c(C)cc32)cc1C", "cytotoxicity": "20.4% (inactive)"}, {"smiles": "CC(=O)N1CCN(Cc2cc(=O)n3cc(Cl)c(C)c(Cl)c3n2)CC1", "cytotoxicity": "-7.9% (inactive)"}, {"smiles": "N#Cc1nc(-c2ccc(OCc3ccc(Cl)cc3)cc2)oc1NCCCn1ccnc1", "cytotoxicity": "-0.4% (inactive)"}, {"smiles": "CCOC(=O)c1cc(-c2ccncc2)nc2c1c(C)nn2C", "cytotoxicity": "4% (inactive)"}, {"smiles": "CCCn1c(NC(=O)c2cccc(S(=O)(=O)N3CCCC3)c2)nc2ccccc21", "cytotoxicity": "61.9% (active)"}, {"smiles": "CCOC(=O)Cn1nc(C)c(-c2ccccc2)c1N", "cytotoxicity": "-9.4% (inactive)"}, {"smiles": "Cc1cc(NC(=O)CCN2C(=O)c3ccccc3C2=O)no1", "cytotoxicity": "-2.5% (inactive)"}]}]}
